High-throughput results: PubChem BioAssay, National Center for Advancing Translational Sciences (NCATS)
Rab9 prom act: activates the Rab9 promoter | Huh7 Rab9 promoter-luciferase reporter, luminescence, 24 h | Potency, µM (titrated, usually from 9.22 µM), for inactives: at the top dose activation, negative = inhibition, actives largely listed as activators | 320,000 compounds, 2.8% hits | AID 485297; also: % of control where 0% means no effect; nearly all actives have a fitted effect of over 60% in size
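Using Huh7 cells stably transfected with Rab9 promoter–luciferase, compounds were incubated 24 h at 37 °C, 5% CO2; luciferase luminescence was read 10 min after reagent addition.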
ELG1 genotox: induces genotoxicity in HEK293T cells with luciferase-tagged ELG1; HEK293T ELG1-luciferase reporter, luminescence, 16 h; Potency, µM (titrated, usually from 46 µM), for the others: top-dose activity change, positive = activation, most hits filed as activators; 330,000 compounds, 1.3% hits; AID 504466; also: % of control where 0% means no effect; nearly all actives have a fitted effect of over 60% in size
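ELG1-luciferase HEK293T cells, 2,000/well; compound pinned in; 16 hr, 37 °C, 5% CO2; ONE-Glo, 30 min RT; luminescence on CCD imager.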
NPC1 promoter act: activates the NPC1 promoter; Potency, µM (titrated, usually from 9.22 µM), inactives show top-dose activation, usual class: activators; Huh7 NPC1 promoter luciferase reporter, 24 h; 320,000 compounds, 2.4% hits; AID 485313; also: % of control where 0% means no effect; nearly all actives have a fitted effect of over 60% in size
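NPC1 promoter–luciferase Huh7 cells; 24 h compound; luminescence.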
SMN2 splice enh: enhancers of SMN2 splice variant expression; AID 1458; HEK293 SMN2-luciferase splicing reporter, luminescence, 30-36 h; Potency, µM (titrated, usually from 46.1 µM), for the others: top-dose activity change, positive = activation, most hits filed as activators; 210,000 compounds, 2.8% hits; also: % of control where 0% means no effect; nearly all actives have a fitted effect of over 55% in size
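HEK293 cells carry an SMN2 minigene-luciferase reporter in which exon 7 inclusion puts luciferase in frame. Cells were seeded at 2000 cells/well, attached for 10-12 hours, then exposed to compounds for 30-36 hours at 37C before ONE-Glo luminescence.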
p53 reactivator: restores transcriptional activity of mutant p53 | H1299 p53-A138V BP100-luciferase reporter, luminescence, 24 h | Potency, µM (titrated, usually from 92.2 µM), inactives show top-dose activity change, positive = activation, hits mostly activators | 320,000 compounds, 0.063% hits | AID 504706; also: % of control where 0% means no effect; nearly all actives have a fitted effect of over 45% in size
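p53-null H1299 cells stably carrying temperature-sensitive p53-A138V and a BP100-luciferase reporter were pinned with compounds (4-point, 1:5 series) and held 24 hrs at 37 deg C. Luminescence was read 10 min after detection reagent.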
FLuc modulator: firefly luciferase modulation, counter-screen for miR-21 project; P08659; 360,000 compounds, 6.9% hits; purified FLuc, Km substrates, luminescence inhibition; Potency, µM (titrated, usually from 57.5 µM), without a hit: at the top dose activity change, negative = inhibition, actives largely listed as inhibitors;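 also: plate controls were vehicle for no effect and reference inhibitor for full effect; nearly all actives have a fitted effect of over 55% in size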
Target sequence (P08659 whole entry, looked up): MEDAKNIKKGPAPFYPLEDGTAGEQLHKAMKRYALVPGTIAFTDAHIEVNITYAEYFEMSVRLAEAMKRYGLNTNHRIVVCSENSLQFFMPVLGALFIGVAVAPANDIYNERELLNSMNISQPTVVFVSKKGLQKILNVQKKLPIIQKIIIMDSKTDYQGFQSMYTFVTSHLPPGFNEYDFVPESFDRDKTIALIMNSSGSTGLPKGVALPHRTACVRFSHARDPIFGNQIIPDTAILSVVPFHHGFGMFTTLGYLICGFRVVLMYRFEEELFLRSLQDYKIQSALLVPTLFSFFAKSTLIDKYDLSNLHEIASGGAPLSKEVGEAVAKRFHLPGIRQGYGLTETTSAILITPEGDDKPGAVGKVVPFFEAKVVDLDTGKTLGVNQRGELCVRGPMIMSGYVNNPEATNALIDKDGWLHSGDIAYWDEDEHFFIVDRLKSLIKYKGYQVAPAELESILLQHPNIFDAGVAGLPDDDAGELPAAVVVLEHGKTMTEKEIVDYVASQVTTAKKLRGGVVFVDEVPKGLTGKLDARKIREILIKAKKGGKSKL
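Biochemical qHTS of compounds, final roughly 60 µM downward over six points, against 10 nM purified firefly luciferase using Km concentrations of substrates (10 uM D-luciferin, 10 uM ATP) in Tris acetate pH 7.5 buffer; luminescence output.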
Active calls of the source: *; u = inconclusive; x = not tested or not shown; [ ] = another dose, or the depositor's remark. Most compounds without a hit are left out; they make up all but 7.4% or so of the library. Calls follow the shape of the dose curve; as a rule, active = well fitted curve in the direction sought with a large enough effect; inconclusive = small, poorly fitted or top-dose-only effect, or another doubt; inactive = no such curve, though single readings can be large; an effect the other way counts as inactive or inconclusive. Potency is read from the fitted curve at half-maximal effect.

SMILES	Rab9 prom act	ELG1 genotox	NPC1 promoter act	SMN2 splice enh	p53 reactivator	FLuc modulator
COc1ccc(OC)c(-c2noc(N3CCN(c4cccc(C(F)(F)F)c4)CC3)n2)c1	x	x	x	x	x	0%
O=C(/C=C/c1ccccc1Cl)Nc1cccc(O)c1	u	u	u	u	u	1.1µM*
Cc1cc(Cl)ccc1Nc1ncccc1C(N)=O	u	u	26%	8.9µM*	u	15µM*
Cc1cc(C(=O)Nc2sc3c(c2C#N)CCCC3)no1	1.6µM*	u	3.2µM*	6.3µM*	u	2.4µM*
O=C1CC(SC(=NCc2ccc3c(c2)OCO3)Nc2ccccc2)C(=O)N1 (stereo not given)	1%	3%	1%	16%	0%	0%
CCOC(=O)Cc1csc(NC(=O)c2ccco2)n1	u	16µM*	u	7.9µM*	u	u
O=C(NCc1n[nH]c(=O)c2ccccc12)C1CC(=O)N(c2ccccc2)C1 (stereo not given)	-3%	-1%	-6%	x	-4%	-3%
CCOc1cc(/C=N\Nc2ncc(F)c(N3CCOCC3)n2)ccc1Oc1nc(Cl)ncc1F	-15%	-10%	-6%	x	17%	21µM*
CCn1cc(C(=O)NC2CCCc3c2cnn3-c2cccc(C)c2C)cn1 (stereo not given)	-53%	-6%	-42%	x	1%	-3%
CNc1ncc(C(=O)c2ccc(-c3ccccc3)cc2)s1	2.5µM*	u	2µM*	x	u	3µM*
COc1ccccc1N/N=C(\C#N)C(=N)N1CCOCC1	11%	0%	3%	u	-2%	-6%
CC(=O)c1cccc(Nc2nc(-c3cccnc3)cs2)c1	u	7%	3.5µM*	x	9%	11µM*
NS(=O)(=O)c1ccc(CCNC(=O)c2ccc3nc(Cc4ccccc4)oc3c2)cc1	x	x	x	x	x	2%
Nc1ncnc2nc(Sc3ccc(Cl)cc3)[nH]c12	-4%	1%	-2%	-27%	-5%	-2%
Cc1cccc(CSc2cccc3cccnc23)c1	24%	u	21%	4%	u	19µM*
N/C(=N\O)c1ccc(N2CCN(c3ncccc3C(F)(F)F)CC2)nc1	2.5µM*	u	2.2µM*	x	10%	12µM*
O=C(O)CN1C(=O)/C(=C/c2ccsc2)SC1=S	1%	1%	-4%	-12%	4%	19µM*
Cc1cnc(C(=O)OCC(=O)Nc2ccc(Br)cc2F)cn1	8%	3%	2%	x	5%	-1%
O=C(CCc1cn(Cc2ccccc2Cl)c2ccccc12)NC1CCCCC1	x	x	x	x	x	2%
COc1ccc(NC(=O)CCc2c(C)nn(-c3ccc(N4CCOCC4)nn3)c2C)cc1Cl	x	x	x	x	x	21µM*
CC(C)(C)C(=O)O/N=C(\N)c1ccc(-c2csnn2)cc1	4.5µM*	u	2.8µM*	x	21%	7.6µM*
CCOc1ccccc1NC(=O)n1ncc2c(C)cccc21	2.5µM*	4%	4µM*	x	2%	7.6µM*
Cc1ccccc1OCC(=O)NCC(c1ccc(Cl)cc1)N1CCOCC1 (stereo not given)	x	x	x	x	x	-3%
CC(OC(=O)c1cc2c(s1)CCCCC2)C(=O)NC(N)=O (stereo not given)	2%	-5%	3%	0%	14%	24µM*
CCCc1cc(=O)oc2cc(C)cc(OCC(=O)Nc3ccccn3)c12	12%	1%	-3%	x	-6%	4%
SMILES	Rab9 prom act	ELG1 genotox	NPC1 promoter act	SMN2 splice enh	p53 reactivator	FLuc modulator
Cc1ccc(S(=O)(=O)Nc2cc3c(cc2Cl)n(C)c(=O)c(=O)n3C)cc1	x	x	x	-6%	x	u
Cc1ccc(S(=O)(=O)N(C)C)cc1NC(=O)c1cncc(Br)c1	-25%	1%	-10%	-14%[1.84 µM]	4%	-1%
CC(C)NS(=O)(=O)c1ccc(OCC(=O)N2CCN(c3ccccc3F)CC2)cc1	x	x	x	-45%	x	1%
Cc1cc(Br)ccc1OCc1nc(-c2cccnc2)no1	u	21µM*	29%	u	11%	u
CCOC(=O)CSc1nc(-c2ccccc2)cc(C(F)(F)F)c1C#N	x	x	x	4%	x	0%
COc1cc2nc3c4ccccc4n(CC#N)c3nc2cc1OC	2%	1%	u	-9%	2%	u
CCS(=O)(=O)N1CCc2cc(C(=O)NCc3ccccc3Cl)ccc21	x	x	x	x	x	-10%
O=C(Nc1ccc(Cl)c(-c2nc3ccccc3o2)c1)c1ccc(-c2cccc([N+](=O)[O-])c2)o1	x	x	x	0%	x	-11%
Cc1ccc(C(=O)Nc2cccc(C(=O)N3CCOCC3)c2)cc1Cl	u	u	27%	x	19%	9.5µM*
COc1cccc(-c2nc(-c3ccc(Br)o3)no2)c1	0.56µM*	u	0.89µM*	x	u	0.67µM*
Fc1ccc(CNc2ccccn2)cc1	14%	5%	8%	x	u	-30%
CC(Nc1ccc2c(c1)OCCO2)C(=O)N1CCc2ccccc21 (stereo not given)	29%	12%	10%	16%	1%	27µM*
CCC(=O)N1CCc2cc(Br)cc(S(=O)(=O)N3CCC(C(=O)Nc4cccc(C)c4)CC3)c21	x	x	x	4%	x	-10%
O=C(NCc1ccccc1)c1cccc(COc2cccc(Cl)c2)c1	u	1%	u	19%	5%	-12%
Cc1ccc(NC(=O)CSc2nccn2Cc2ccco2)c(C)c1	0.63µM*	5.2µM*	0.89µM*	x	23%	4.3µM*
CC(C)C(=O)c1cc2c(cc1NC(=O)c1ccccc1)OCCO2	-1%	-8%	-4%	-34%	3%	-1%
Cc1ccc(-c2cn3c(n2)CCCC3)cc1	-6%	0%	-11%	-25%	8%	-6%
O=C(NNC1CC(=O)N(c2ccccc2)C1=O)c1ccco1 (stereo not given)	-9%	1%	-3%	-5%	10%	-13%
COC(=O)N1CCC2(CCN(Cc3ccc(C#N)cc3)CC2)CC1	x	x	x	2%	x	x
O=C(Nc1ccc(Cl)c(Cl)c1)N1CCC(c2ccccc2)C1 (stereo not given)	x	x	x	x	x	1.7µM*
